Assay [1] can be described thus: S16 Schwann cell viability assay (CellTiter-Glo assay) (AID 624031).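 Also: cellular ATP luminescence as a viability measure; series mostly up to about 58 µM; nearly all actives have a fitted effect of over 70% in size.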 The method, boiled down:
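Untransfected S16 rat Schwann cells; compound 24 h, 37 °C/5% CO2; CellTiter-Glo ATP luminescence. % activity vs no-cell wells and DMSO controls (0%); concentration-effect curves classed by r2, response magnitude, activity.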

Assay [2] in a line: S16 Schwann cell PMP22 intronic element firefly luciferase assay (AID 624032). Also: nearly all actives have a fitted effect of over 30% in size. Also: potency is read from the fitted curve at half-maximal effect. The method, boiled down:
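Rat S16 Schwann cells stably carrying a PMP22 intronic element-driven Fluc reporter were seeded overnight, then exposed to compounds for 24 h at 37 °C. Luminescence was normalized to PTC124 (positive control) and DMSO (0% activity).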

Inconclusive results are not listed. A call without a number means that no potency is given here. Values without a mark were called inactive. Activity calls are given as the source filed them. Calls follow the shape of the dose curve; as a rule, active = well fitted curve in the direction sought with a large enough effect; inconclusive = small, poorly fitted or top-dose-only effect, or another doubt; inactive = no such curve, though single readings can be large; an effect the other way counts as inactive or inconclusive. Where a SMILES comes first, the peptide text is derived from it. Bridges are numbered along the chain shown (N, C = ends). [ ]: non-standard residue; d: D form. hArg = N=C(N)NCCCC[C@H](N)C(=O)O; Mpa = O=C(O)CCS

Turning to `C=CCSCC1Nc2cc(Cl)c(S(N)(=O)=O)cc2S(=O)(=O)N1` (centres undefined), the outcome in assay [1] was inactive. For the compound `NS(=O)(=O)c1cc2c(cc1C(F)(F)F)NCNS2(=O)=O`, in assay [1], the result was inactive. For the same compound, the Potency result in assay [2] is “inactive”.

For `O=C(NCN1CCOCC1)c1cnccn1`, the call in assay [1] was inactive. In assay [2], the Potency entry is “inactive”. Take `Cc1c(NC(=O)c2cccnc2)c(=O)n(-c2ccccc2)n1C`: the result in assay [1] was inactive. In addition, in assay [2], the Potency result is “inactive”. On to `NCC1CCC(C(=O)Oc2ccc(CCC(=O)O)cc2)CC1` (centres undefined), for which the call in assay [1] was inactive. Consider `COc1ccc(C(=O)NCc2ccc(OCCN(C)C)cc2)cc1OC`, for which the compound was classed as inactive in assay [1]. Further, the Potency result in assay [2] is “inactive”. With `Cc1cc(C)c(NC(=O)CN(CC(=O)O)CC(=O)O)c(C)c1Br`, in assay [1], the compound was classed as inactive. Besides, the Potency result in assay [2] was “inactive”. For `CN(C(=O)c1c(O)c2ccccc2n(C)c1=O)c1ccccc1`, the compound was classed as inactive in assay [1]. The Potency result in assay [2] is “inactive”.

`Cc1cc(NC(=O)C2=C(O)c3ccccc3S(=O)(=O)N2C)no1`: the compound was classed as inactive in assay [1]. Besides, the Potency result in assay [2] was “inactive”. Consider `O=C(O)c1ccccc1OP(=O)(O)O`, for which the compound was called inactive in assay [1]. For the same compound, the Potency entry in assay [2] is “inactive”. On to `CNc1c2c(nn1C)CCCC2`, for which the compound was called inactive in assay [1]. The Potency result in assay [2] was “inactive”. For `OCC(O)CS` (centres undefined), the compound was classed as inactive in assay [1]. Also, the Potency result in assay [2] is “inactive”.

As for `O=C(O)c1ccc(OCCCOc2ccc(C(=O)O)cc2)cc1`, in assay [1], the call was inactive. `CCCCCC(C)N` (centres undefined): the compound was called inactive in assay [1]. For the same compound, the Potency entry in assay [2] is “inactive”. On to `O=c1[nH]c2cc(C(F)(F)F)c(N3CCOCC3)cc2n(CP(=O)(O)O)c1=O`, for which, in assay [1], the compound was called inactive. Further, the Potency entry in assay [2] is “inactive”. As to `CC1CCc2cc(F)cc3c(=O)c(C(=O)O)cn1c23` (centres undefined), the compound was called inactive in assay [1]. On to `Cc1ccc(S(=O)(=O)NC(=O)NC2CCCCC2)cc1`, for which, in assay [1], the outcome was inactive. The same measure, in the same setting: with `Cc1c(Cn2ccnc2)c2ccccc2n1CCC(=O)O` the entry was “inactive”; with `O=C1c2ccccc2S(=O)(=O)N1CCCCN1CCN(c2ncccn2)CC1`, “inactive”.

For `COc1ccc(C(=O)N2CCN(CC(=O)N3CCOCC3)CC2)cc1`, the call in assay [1] was inactive. As for `NS(=O)(=O)c1ccc(NC(=O)CCC(=O)O)cc1`, the compound was called inactive in assay [1]. In addition, the Potency entry in assay [2] is “inactive”.

Turning to `CCOC(N)=O`, the call in assay [1] was inactive. For the same compound, the Potency entry in assay [2] was “inactive”.

`C[C@@H]1CCC[C@H](C)N1`: the result in assay [1] was inactive. Besides, the Potency entry in assay [2] was “inactive”. For `Nc1ncnc2c1ncn2[C@@H]1O[C@H](COP(=O)(O)O)[C@@H](O)[C@H]1O`, the outcome in assay [1] was inactive. Also, in assay [2], the Potency entry is “inactive”. As for `O=C(O)Cc1ccc(CCNS(=O)(=O)c2ccc(Cl)cc2)cc1`, the result in assay [1] was inactive. In the case of `Cc1ncc(CO)c(CN)c1O`, the outcome in assay [1] was inactive. Moreover, the Potency result in assay [2] was “inactive”. Turning to `COc1nccnc1NS(=O)(=O)c1ccc(N)cc1`, the result in assay [1] was inactive. The Potency entry in assay [2] was “inactive”. For `Cc1cc(-n2nc3ccc(Cl)cc3n2)c(O)c(C(C)(C)C)c1`, the compound was classed as inactive in assay [1]. Moreover, the Potency result in assay [2] is “inactive”.

Take `CCN(CC)CCOC(=O)C(c1ccccc1)c1ccccc1`: in assay [1], the call was inactive. In the case of `C[C@H]1COc2c(C3(N)CC3)c(F)cc3c(=O)c(C(=O)O)cn1c23`, the compound was classed as inactive in assay [1]. Besides, in assay [2], the Potency entry is “inactive”. On to `CC(=O)Oc1cccc(C)c1`, for which the outcome in assay [1] was inactive. Further, the Potency entry in assay [2] was “inactive”. Turning to `NC(=O)CCCCC1CCSS1` (centres undefined), in assay [1], the outcome was inactive. The Potency result in assay [2] was “inactive”. Consider `CC(=O)NCc1c(I)c(NC(C)=O)c(I)c(C(=O)O)c1I`, for which the compound was called inactive in assay [1]. Also, in assay [2], the Potency result was “inactive”. Consider `O=c1[nH]cnc2nc[nH]c12`, for which the outcome in assay [1] was inactive. Also, the Potency result in assay [2] was “inactive”. Consider `O=C(O)CCCc1ccccc1`, for which, in assay [1], the outcome was inactive. Further, in assay [2], the Potency entry is “inactive”. As to `CCc1cccc(CC)c1NC(=O)CN(CC(=O)O)CC(=O)O`, in assay [1], the outcome was inactive. Moreover, the Potency entry in assay [2] is “inactive”. In the case of `CC[N+](C)(CC)CCOC(=O)C1c2ccccc2Oc2ccccc21`, the compound was called inactive in assay [1]. Further, the Potency result in assay [2] was “inactive”. For the compound `Nc1ccncc1N`, the outcome in assay [1] was inactive. Further, in assay [2], the Potency result is “inactive”. On to `O=C(O)CNC(=O)c1ccccc1I`, for which the outcome in assay [1] was inactive. For the same compound, in assay [2], the Potency entry is “inactive”. As to `NS(=O)(=O)c1cc(-c2nn[nH]n2)c(NCc2cccs2)cc1Cl`, in assay [1], the compound was classed as inactive. Moreover, the Potency result in assay [2] is “inactive”. With `CC(CSC(=O)c1ccccc1)C(=O)N1C[C@@H](Sc2ccccc2)C[C@H]1C(=O)O` (some centres undefined), the call in assay [1] was inactive. Also, in assay [2], the Potency entry was “inactive”. `O=C1CC[C@@H](C(=O)O)N1`: the compound was called inactive in assay [1]. Further, in assay [2], the Potency result was “inactive”. With `Nc1ncnc(Nc2ccccc2)n1`, in assay [1], the compound was classed as inactive. Also, in assay [2], the Potency result is “inactive”. As for `CCN(CC)CCc1nc(-c2ccccc2)no1`, the outcome in assay [1] was inactive. Further, in assay [2], the Potency entry was “inactive”. For the compound `O=C(NCCCN1CCOCC1)c1ccc(Cl)cc1`, the result in assay [1] was inactive. In addition, the Potency entry in assay [2] is “inactive”. On to `C[N+](C)(C)CC[N+]1(C)Cc2c(Cl)c(Cl)c(Cl)c(Cl)c2C1`, for which the result in assay [1] was inactive. Further, in assay [2], the Potency entry was “inactive”. `NC(=O)NS(=O)(=O)c1ccc(N)cc1`: the result in assay [1] was inactive. The Potency result in assay [2] was “inactive”. On to `O=C(O)c1ccccc1C(=O)Nc1ccc(S(=O)(=O)Nc2nccs2)cc1`, for which, in assay [1], the compound was called inactive. Also, the Potency entry in assay [2] was “inactive”. In the case of `NC(=O)[C@@H]1CSSCCC(=O)N[C@@H](CCCCN=C(N)N)C(=O)NCC(=O)N[C@@H](CC(=O)O)C(=O)N[C@@H](Cc2c[nH]c3ccccc23)C(=O)N2CCC[C@H]2C(=O)N1` ([Mpa][hArg]GDWPC-NH2; disulfide 1-7), the result in assay [1] was inactive. Further, the Potency entry in assay [2] is “inactive”. In the case of `CC(CN(C)C)C(C)(O)Cc1ccc(Cl)cc1` (centres undefined), in assay [1], the call was inactive. For the same compound, the Potency entry in assay [2] was “inactive”. Turning to `CN1CCN(C(=O)C2CCCCC2)CC1`, in assay [1], the result was inactive. Also, the Potency result in assay [2] was “inactive”. In the case of `CCOC(=O)[C@H](CCc1ccccc1)N[C@@H](C)C(=O)N1CCC[C@H]1C(=O)O`, the call in assay [1] was inactive. The Potency in assay [2] was 14.4 nM (active).

In the case of `Cc1[nH]c(C)c(Cl)c(=O)c1Cl`, in assay [1], the result was inactive. Moreover, the Potency entry in assay [2] was “inactive”. Take `CN1C[C@@H]2C[C@H]1CN2c1cc2c(cc1F)c(=O)c(C(=O)O)cn2C1CC1`: in assay [1], the outcome was inactive. In assay [2], the Potency entry was “inactive”. Regarding `CC(=O)N[C@@H](Cc1ccc(O)cc1)C(=O)O`, the outcome in assay [1] was inactive. Besides, in assay [2], the Potency entry is “inactive”.

With `O=C(Cn1ccnc1[N+](=O)[O-])NCCO`, the call in assay [1] was inactive. The Potency entry in assay [2] was “inactive”. For `O=c1[nH]c(=O)c2ccccc2o1`, the result in assay [1] was inactive. The Potency result in assay [2] is “inactive”. As to `O=C(/C=C/c1ccccc1)OCc1ccccc1`, the compound was classed as inactive in assay [1]. For the same compound, the Potency result in assay [2] is “inactive”.

Consider `Cc1c(NC(C)C)c(=O)n(-c2ccccc2)n1C`, for which the compound was classed as inactive in assay [1]. Also, in assay [2], the Potency entry is “inactive”. Turning to `CC(C(=O)O)c1ccc2c(c1)Cc1cccnc1O2` (centres undefined), the result in assay [1] was inactive. In addition, the Potency entry in assay [2] is “inactive”.

Take `COc1ccc(Cc2cnc(N)nc2N)cc1OC`: the result in assay [1] was inactive. In addition, the Potency entry in assay [2] was “inactive”. Turning to `O=C(O)CCC(=O)O`, the compound was called inactive in assay [1]. Also, in assay [2], the Potency result was “inactive”.

Source of the values: PubChem BioAssay (NCATS).
